# Assay results published in paper PMC4552634, “A New Set of Chemical Starting Points with Plasmodium falciparum Transmission-Blocking Potential for Antimalarial Drug Discovery” (PLoS ONE, 2015).
# Where two headings read alike, the source gives them in different places. Out of some 13,000 compounds screened, about 3,200 (25%) showed an effect of 50% or more. Some of the results follow.
# Tested on: P. falciparum stage V gametocytes
# Parameters: BacTiter-Glo ATP luminescence viability of purified stage V gametocytes in 384-well plates, per cent inhibition versus DMSO
# Settings: 48 h, 5 µM, inhibitor
Compound,% Inhibition [%],% Inhibition (% Inhibition) [%]
Nc1ncc(-c2ccc(NC(=O)Nc3cc(C(F)(F)F)ccc3F)cc2)c(N)n1 [TCMDC-133420],7.471,–
COC(=O)c1cc(/C(C)=N/Nc2nc3ccccc3[nH]2)ccc1O [TCMDC-139075],-14.17,–
COc1ccc(CNC2CCN(c3ccc(NC(=O)c4cccc(Cl)c4)cc3)CC2)cc1OC [TCMDC-124658],-12.9,–
O=C(Nc1cccc(-c2ccc(CN3CCNCC3)cc2)c1)c1cccc(Cl)c1 [TCMDC-132640],-31.19,–
COC(=O)/C=C/c1ccc(CC(C)NCC(O)c2cccc(C(F)(F)F)c2)cc1 (centres unmarked) [TCMDC-131503],–,-2.875
CCN(CC)Cc1cc(Nc2c3ccc(Cl)cc3nc3cccc(OC)c23)ccc1O [TCMDC-139222],106.6,–
Cc1cc(N2CCOCC2)nc(Nc2ccc(NC(=O)Nc3ccc(F)cc3)cc2)n1 [TCMDC-124956],-1.746,–
CCCCOc1ccc(/C=C/c2ccc(-c3c(C)[nH]c(C)c(Cl)c3=O)s2)cc1 [TCMDC-136086],60.63,–
Cc1c(CN2CCC(N3CCC(C(=O)NC4CC4)CC3)CC2)[nH]c2c(Cl)cccc12 [TCMDC-124608],11.69,–
COc1ccc(CN2CCC(CN3CC4(OC3=O)c3ccccc3-c3ccccc34)C2)c(O)c1 (stereo not drawn) [TCMDC-136069],30.12,–
CSc1ccc(CN2CCC(NC(=O)c3ccc(-c4ccc(N(C)C)cc4)s3)CC2)cc1 [TCMDC-134342],-80.35,–
CC(C)(C)c1ccc(NC(=O)c2ccc(CN3CCCN(Cc4cccc(Cl)c4)CC3)cc2)cc1 [TCMDC-136432],-29.42,–
COc1ccc(Nc2ncc3c(-c4ccc(NC(=O)c5cccc(C(F)(F)F)c5)cc4)c[nH]c3n2)cc1OC [TCMDC-138863],-42.22,–
COc1ccc(-c2ccc(NC(=O)c3ccc(Cl)cc3)cc2)cc1CN1CCCN(C)CC1 [TCMDC-132510],104.3,–
O=C(/C=C/c1ccc(Cl)c(Cl)c1)NCCCCCCN1CCCN(C(=O)Nc2cccc(C(F)(F)F)c2)CC1 [TCMDC-135934],13.78,–
C=Cc1sc(CNCCCNc2cc(=O)c3ccccc3[nH]2)c(C)c1Br [TCMDC-141064],-9.308,–
CCOc1ccc2nc(C)cc(NN=Cc3ccncc3)c2c1 [TCMDC-142046],-27.59,–
O=C(Nc1ccc(-n2ccc(C(F)(F)F)n2)cc1)c1cccs1 [TCMDC-125785],28.31,–
CC(CNC(=O)C(c1cc2ccccc2o1)N1CCN(C(c2ccccc2)c2ccccc2)CC1)c1ccccc1 (centres unmarked) [TCMDC-141010],11.08,–
COc1ccc(CNc2ncc(-c3ccsc3)c(-c3nccs3)n2)cc1OC [TCMDC-125369],23.78,–
Fc1ccc2[nH]cc(CCN3CCC(CNCc4ccccc4)CC3)c2c1 [TCMDC-131984],53.36,–
C=CCn1c(=N)c(C(=O)NC2CCCCC2)cc2c(=O)n3cccc(C)c3nc21 [TCMDC-125083],96.68,–

Compound,% Inhibition [%],% Inhibition (% Inhibition) [%]
Cc1cc(-c2cccc3c(C(=O)N4CCc5cc6nccc(N7CCCN(C)CC7)c6cc54)cccc23)cc(C)n1 [TCMDC-140244],100.8,–
Oc1ccc(-c2ccccc2)cc1CN1CCCCC1 [TCMDC-125510],85.49,–
COc1ccc(-c2cccc(NC(=O)c3cccc(C#N)c3)c2)cc1CN1CCNCC1 [TCMDC-132620],19.71,–
CC(=O)c1ccc(N2CCN(C(=O)Nc3ccc(Cl)cc3)CC2)cc1 [TCMDC-125821],-3.219,–
CCN(CC)S(=O)(=O)n1ncc2c3c(N)nc(N)nc3ccc21 [TCMDC-137302],-23.31,–
CCOC(=O)c1c(CN(CC)CC)n(-c2ccccc2)c2cc(Br)c(O)cc12 [TCMDC-125679],-14.42,–
COc1ccc(C(=O)Nc2cc(Br)c3c(c2)CNCC3)cc1Br [TCMDC-139727],19.9,–
CC(C)C1C(O)=C(c2ccc3ccccc3c2)C(=O)N1CC1CCCCC1 (stereo not drawn) [TCMDC-141719],18.57,–
CCOC(=O)c1[nH]c2cc(Cl)cc(Cl)c2c1/C=C/C(=O)Nc1ccc(-c2cnc(NC(C)=O)[nH]2)cc1 [TCMDC-137161],-8.366,–
CCOc1cc(Br)c(C(C)NC(=O)c2ccccc2)cc1OCC (stereo not drawn) [TCMDC-123743],65.54,–
N#Cc1cccc(CN2CCCN(c3ccc(NC(=O)c4cccs4)cc3)CC2)c1 [TCMDC-134987],-14.58,–
Cc1cc(O)nc(NC(=N)NOCc2ccccc2)n1 [TCMDC-131683],7.113,–
COc1ccc2nccc([C@@H](O)CN3CCC(CO)(NCc4cc5ccccc5o4)CC3)c2c1 [TCMDC-140494],12.97,–
Cc1ccc(Nc2nc(C)cc(NC3CCN(C)CC3)n2)cc1 [TCMDC-133997],39.13,–
CCOc1ccc(C(C)NC(=O)c2cc(Cl)ccc2OC)cc1OCC (centres unmarked) [TCMDC-125016],67.36,–
Oc1ccc2c(c1CNC1CCCCC1)CCCC2 [TCMDC-137501],23.3,–
O=C(Cc1ccc(F)cc1)NC1CCN(c2ccnc3cc(Cl)ccc23)C1 (centres unmarked) [TCMDC-133668],7.133,–
CCCCCCCc1c(C)[nH]c2ccccc2c1=O [TCMDC-137425],37.94,–
C=CCC(C)n1ncc2c3c(N)nc(N)nc3ccc21 (stereo not drawn) [TCMDC-137867],-15.57,–
CC(=O)N(C)C1CCN(Cc2cccc(-c3ccc(-c4nc5ccc(C(F)(F)F)cc5[nH]4)cc3)c2)C1 (stereo not drawn) [TCMDC-133884],-40.19,–
Cc1ccc(Nc2nc(C)cc(N3CCN(c4ccccc4)CC3)n2)cc1 [TCMDC-125308],-56.11,–
CC(C)CC(=O)N1CCNC[C@@H]1C(=O)NC1CC1 [TCMDC-141241],28.73,–

Compound,% Inhibition [%],% Inhibition (% Inhibition) [%]
Cc1cc(N)c2cc(NC(=O)/C=C/c3ccccc3)ccc2n1 [TCMDC-139337],92.06,–
Clc1ccc(Cn2nc(Br)nc2Br)c(Cl)c1 [TCMDC-125047],-61.09,–
CCc1cc(CNC2CCN(CCc3c(F)cnc4ccc(OC)nc34)CC2)cc2c1OCCO2 [TCMDC-136290],31.48,–
CN1CCCN(Cc2ccc(-c3ccc(NC(=O)c4cccc(C#N)c4)cc3)cc2)CC1 [TCMDC-132594],-1.455,–
CNCc1cccc2[nH]c(-c3csc(Cc4cc(Cl)ccc4OCC(C)C)n3)nc12 [TCMDC-132172],92.59,–
Cc1cc(N[C@@H](CC(C)C)C(=O)NCc2cccs2)nc(Nc2ccccc2)n1 [TCMDC-134739],-4.41,–
CCN(CC)CCOc1c(Cl)cc(Cl)cc1CNCCCNc1cc(=O)c2ccccc2[nH]1 [TCMDC-139684],26.89,–
COc1ccc(C(=O)CCC(=O)N(Cc2ccc(-c3ccc(CNCCc4ccc(S(C)(=O)=O)cc4)cn3)cc2)Cc2ccc3c(c2)OCO3)cc1F [TCMDC-141514],67.48,–
CC(C)CNCc1ccc(-c2cccc(CN(CCN(C)C)C(=O)CCC3CCCC3)c2)cc1 [TCMDC-140553],109.4,–
Cc1noc(C)c1-c1ccc2c(Nc3ccc([N+](=O)[O-])cc3)c(C(N)=O)cnc2c1.Cl [TCMDC-136009],-6.074,–
O=C(NCCCCCN1CCC(c2c[nH]c3ccccc23)CC1)Nc1ccc(Cl)cc1Cl [TCMDC-139166],-62.24,–
CC(C)(C)c1cc(Cn2ccnc2)cc(C(C)(C)C)c1O [TCMDC-131317],-23.04,–
CC(C)Oc1ccc2ccccc2c1CNCCCCCCNCc1c(OC(C)C)ccc2ccccc12 [TCMDC-137965],107.1,–
COc1cccc(OC)c1-c1ccccc1NC(=O)N1CCCc2cc(C)ccc21 [TCMDC-136199],-20.26,–
CCn1c(Sc2ccc(C#N)c([N+](=O)[O-])c2)nnc1-c1cc(OC)cc(OC)c1 [TCMDC-135587],21.42,–
O=C(Nc1ccc(-c2nc3ccccc3[nH]2)cc1)C1CCCN(CC2CC2)C1 (stereo not drawn) [TCMDC-124656],-0.844,–
Cc1ccc2nc(C)cc(NN=Cc3ccccc3F)c2c1 [TCMDC-142065],60.82,–
Cc1nnsc1C(=O)Nc1cccc(-c2ccc(-c3nc4cccc(C)c4[nH]3)s2)c1 [TCMDC-137091],82.4,–
Cc1ccccc1CCNC(=O)c1cnc(N2CCN(c3ccncc3)CC2)c(Cl)c1 [TCMDC-134598],14.18,–
CC(NC(=O)c1ccc(O)c(-c2ccc(Cl)c(Cl)c2)c1)C(=O)NCCN1CCOCC1 (centres unmarked) [TCMDC-140849],3.738,–
CC(OC(=O)c1ccc(C(=O)NCC2CC2)cc1)C(C)(C)C (stereo not drawn) [TCMDC-138180],11.69,–
